PAX8 inh HTS – lowers PAX8-driven luciferase in RMG-I cells; AID 652154; inhibition, % at 12.6 µM; RMG-I TPO-luciferase reporter, SteadyGlo, 24 h; 360,000 tested, 1.2% active;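 active means mean replicate inhibition at least 60% with every replicate also reaching 60%; inconclusive means only one of the two criteria is met; inactive means mean below 60% and not all replicates reaching 60%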;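 further: luciferase light reporting Pax8 driven TPO promoter activity; plate controls were median of neutral control wells for no effect and mitoxantrone controls for full effect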
MITF TRPM1 inh – inhibitors of MITF-driven TRPM1 promoter in melanoma cells; SK-MEL-5 TRPM1 promoter luciferase, 24 h; inhibition, % at 12.5 µM; 330,000 tested, 0.83% active; AID 488899;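 active means mean inhibition across replicates of 60% or more, whatever share of single replicates reaches that level; inconclusive means some that reach 60%, reason not given; inactive means mean inhibition across replicates below 60%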
LMP1 NFkB inh – Epstein-Barr LMP1 NF-kappaB reporter inhibition; AID 504558; inhibition, % at 12.5 µM; LMP1-induced NF-kappaB luciferase reporter cells, luminescence; 350,000 tested, 0.69% active; in the data active means inhibition above about 41%; inconclusive means no clear call, values can overlap the other calls;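 further: 0% = neutral control wells and 100% = reference inhibitor control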
Shn3 inh set2 – inhibitors of Schnurri-3 3'UTR reporter in osteoblasts; Clone20 osteoblast Shn3 3'UTR firefly luciferase, 24 h; inhibition, % at 12.5 µM; 360,000 tested, 0.52% active;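 active means mean inhibition of at least 75% with every replicate also reaching 75%; inconclusive means mean inhibition at least 75% but some replicate below; inactive means mean inhibition below 75%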;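 further: 0% = median of neutral control wells and 100% = pilot-screen positive control compound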
Peg3 prom inh-1 – Peg3 promoter activity inhibition; HeLa PEG-Prom luciferase reporter, luminescence, overnight; inhibition, % at 20 µM; 360,000 tested, 1.7% active;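 active means inhibition of at least 50% at 20 µM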
HIF-2a block – inhibitors of HIF-2a; 786-0 RCC cells HIF-2a reporter, luciferase luminescence, overnight; inhibition, % at 18.8 µM; 360,000 tested, 0.72% active;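 active means inhibition of the luminescence signal of 40% or more relative to plate controls, in a single-dose primary screen at 18.75 µM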
Peg3 prom inh-2 – Peg3 promoter inhibition confirmation; shares compounds with Peg3 prom inh-1; HeLa PEG-Prom luciferase reporter, luminescence, overnight; inhibition, % at 20 µM; 1,300 tested, 84% active; AID 602417;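 active means at 20 µM dose, 40% or more inhibition averaged across four replicates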
Mdm2-MdmX confirm – Mdm2/MdmX (human) interaction inhibition, confirmed; shares compounds with HIF-2a block; SaOS-2 split-luciferase Mdm2/MdmX complementation, luminescence; inhibition, % at 8 µM; 740 tested, 99% active;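 active means mean inhibition of the luminescence signal across two replicates at or above 26 percent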
Target sequence (O15151 whole entry, looked up): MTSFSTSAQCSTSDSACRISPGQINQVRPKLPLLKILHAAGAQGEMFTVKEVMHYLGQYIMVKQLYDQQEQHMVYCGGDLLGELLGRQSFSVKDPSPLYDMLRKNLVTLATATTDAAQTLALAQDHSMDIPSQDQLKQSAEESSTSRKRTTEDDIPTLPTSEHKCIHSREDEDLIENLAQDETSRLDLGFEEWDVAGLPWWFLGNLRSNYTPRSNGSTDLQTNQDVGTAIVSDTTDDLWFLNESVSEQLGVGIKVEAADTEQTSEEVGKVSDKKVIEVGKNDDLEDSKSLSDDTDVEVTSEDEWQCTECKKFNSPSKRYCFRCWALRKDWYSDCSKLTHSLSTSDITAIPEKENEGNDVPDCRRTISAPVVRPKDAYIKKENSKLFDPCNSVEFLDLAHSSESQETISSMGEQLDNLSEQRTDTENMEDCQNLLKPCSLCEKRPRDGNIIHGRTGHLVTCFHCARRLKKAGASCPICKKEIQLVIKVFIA
Target sequence (Q00987 whole entry, looked up): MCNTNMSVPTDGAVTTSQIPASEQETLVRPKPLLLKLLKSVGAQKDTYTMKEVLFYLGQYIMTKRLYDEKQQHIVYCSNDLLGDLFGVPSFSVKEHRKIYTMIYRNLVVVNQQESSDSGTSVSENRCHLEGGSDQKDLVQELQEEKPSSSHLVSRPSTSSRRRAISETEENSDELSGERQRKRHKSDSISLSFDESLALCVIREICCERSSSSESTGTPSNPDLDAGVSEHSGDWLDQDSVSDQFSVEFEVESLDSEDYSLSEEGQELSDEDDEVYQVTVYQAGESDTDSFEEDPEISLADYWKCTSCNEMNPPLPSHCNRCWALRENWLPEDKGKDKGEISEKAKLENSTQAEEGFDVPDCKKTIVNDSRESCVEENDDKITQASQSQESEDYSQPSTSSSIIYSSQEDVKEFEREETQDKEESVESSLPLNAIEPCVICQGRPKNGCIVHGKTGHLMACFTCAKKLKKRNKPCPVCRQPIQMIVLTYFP
HIF-2a inh conf – HIF-2a inhibition, single concentration confirmation; shares compounds with HIF-2a block; 786-0 RCC cells, HIF-2a luciferase reporter luminescence, overnight; inhibition, % at 18.8 µM; 1,800 tested, 56% active;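 active means mean inhibition across four replicates of at least 40 percent at the single tested concentration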
HIF-1a counter – HIF-1a inhibition counter-screen for HIF-2a hits; MiaPaCa-2 HIF-1a luciferase reporter, desferoxamine, overnight; 1,800 tested, 72% active; inhibition, % at 18.8 µM; shares compounds with HIF-2a block; AID 651589;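 active means mean inhibition of the reporter signal across four replicates at the single tested dose of 50% or more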
* marks the source's active call; other numbers are inactive results; ? = inconclusive; / = not tested or not shown. A selection: hits, their analogues and other compounds. The true share with any hit is near 2.8%.

SMILES | PAX8 inh HTS | MITF TRPM1 inh | LMP1 NFkB inh | Shn3 inh set2 | Peg3 prom inh-1 | HIF-2a block | HIF-2a inh conf | HIF-1a counter | others
Cc1cccc(Cl)c1NC(=O)N(C)c1ccccc1 | -9 | / | / | / | / | / | / | /
COc1cccc(/C=N/Nc2ncccc2[N+](=O)[O-])c1OC | 35 | 40 | 59* | / | 72* | 51* | 74* | 31 | Peg3 prom inh-2=62*
CCOc1ccc(Nc2ncnc3ccc([N+](=O)[O-])cc23)cc1 | 10 | -7 | ? | 9 | 12 | 15 | / | / | Mdm2-MdmX confirm=87*
O=C(Nc1ccc(NC(=O)c2cccs2)cc1)c1ccc2c(c1)OCCO2 | 21 | 10 | 9 | 21 | 32 | 47* | 45* | 15
OC(c1ccccc1)C(O)c1ccccc1 (stereo not given) | 3 | / | / | 8 | 9 | 18 | / | /
Cc1oc(-c2ccc(Cl)cc2)nc1CS(=O)CC(=O)NCc1ccccc1 (stereo not given) | 8 | 6 | 8 | -15 | 6 | 0 | / | /
CCOc1ccc(OCc2cccc(C(=O)N/N=C/c3cccnc3)c2)cc1 | 48 | 57 | 75* | 7 | -71 | 71* | 90* | -53
Cc1ccccc1OCC(O)CNC1CCC(NCC(O)COc2ccccc2C)CC1 (stereo not given) | 114* | 99* | -35 | 97* | 101* | 93* | 21 | 105* | Peg3 prom inh-2=99*;Mdm2-MdmX confirm=103*
CCCC(=O)NC(c1ccccc1)c1ccc2cccnc2c1O (stereo not given) | 79* | 65* | 40 | 93* | 53* | 6 | / | / | Peg3 prom inh-2=63*;Mdm2-MdmX confirm=80*
CC(C)NC(=O)N(C)C[C@H]1Oc2ccc(NC(=O)CCCN(C)C)cc2C(=O)N([C@H](C)CO)C[C@H]1C | -6 | / | / | / | / | / | / | /
CS(=O)(=O)Nc1ccc2c(c1)[C@@H]1C[C@H](CC(=O)N3CCCCC3)O[C@H](CO)[C@@H]1O2 | -8 | / | / | / | / | / | / | /
COc1ccc(S(=O)(=O)N[C@H]2C=C[C@H](CC(=O)NCc3ccccc3F)O[C@@H]2CO)cc1 | -22 | / | / | / | / | / | / | /
COc1cccc(/C=C/C(=O)c2cccc([N+](=O)[O-])c2)c1 | 5 | 7 | 6 | -9 | 17 | -26 | / | /
CO[C@@H]1CN(C)C(=O)c2ccc(NC(=O)Nc3cccc(F)c3)cc2OC[C@H](C)N(C(=O)Nc2c(C)noc2C)C[C@@H]1C | -2 | / | / | / | / | / | / | /
N#C/C(=C\c1cccc([N+](=O)[O-])c1)C(=O)NCc1ccc(Cl)cc1 | 7 | 53 | 8 | 82 | 111* | 66* | 60* | 106* | Peg3 prom inh-2=96*
Cc1ccc(S(=O)(=O)N2C[C@H](O)COC[C@H]3O[C@@H](CC(=O)NCc4ccc5c(c4)OCO5)CC[C@@H]32)cc1 | 7 | / | / | / | / | / | / | /
COC(=O)N=Nc1c(O)[nH]c2ccc(Br)cc12 | 12 | 10 | 20 | -5 | -2 | -19 | / | /
CCCC(O)C#Cc1cnc2c(c1)C(=O)N([C@H](C)CO)C[C@H](C)[C@H](CN(C)Cc1ccccc1)O2 (stereo not given in full) | 3 | / | / | / | / | / | / | /
CN1CCN(C(=O)C[C@H]2CC[C@H]3[C@@H](COC[C@@H](O)CN3C(=O)Nc3ccc(Cl)cc3)O2)CC1 | -49 | / | / | / | / | / | / | /
Cc1ccc(C(=O)Nc2ccc3c(c2)OCCO3)c(C)c1 | 68* | 66* | 58* | 57 | 68* | 52* | 70* | 45 | Peg3 prom inh-2=35
Cc1ccc(C(=O)CN2C(=O)c3ccccc3S2(=O)=O)cc1 | 71* | 69* | 74* | 55 | 81* | 87* | 87* | 82* | Peg3 prom inh-2=79*
CCn1nc(C)cc1-c1nnc(Sc2ncc([N+](=O)[O-])s2)n1C | 78* | 94* | 16 | 95* | 110* | 96* | / | / | Peg3 prom inh-2=100*;Mdm2-MdmX confirm=103*
Nc1cccc2nsnc12 | 5 | -9 | -31 | -1 | 7 | 11 | / | /
Cc1oc(-c2ccc3c(c2)OCCO3)cc1C(=O)O | / | 52 | 10 | -3 | 96* | 81* | 92* | 92* | Peg3 prom inh-2=89*
O=C(NCc1ccccc1)c1c(Cl)nc(Cl)c(Cl)c1Cl | 24 | 77* | 81* | -4 | 102* | 37 | / | / | Mdm2-MdmX confirm=103*
SMILES | PAX8 inh HTS | MITF TRPM1 inh | LMP1 NFkB inh | Shn3 inh set2 | Peg3 prom inh-1 | HIF-2a block | HIF-2a inh conf | HIF-1a counter | others
CCCN(CC(=O)Nc1ccccc1Br)CC(=O)Nc1ccc(F)c(F)c1F | 13 | 1 | -27 | -44 | 16 | 19 | / | /
COCC(=O)Nc1ccc2c(c1)[C@@H]1C[C@H](CC(=O)N3CCOCC3)O[C@H](CO)[C@@H]1O2 | 2 | / | / | / | / | / | / | /
O=C(NCCc1ccccc1)c1ccc2c(c1)OCCCO2 | 110* | 92* | 85* | ? | 108* | 92* | / | / | Peg3 prom inh-2=94*;Mdm2-MdmX confirm=99*
C[C@@H]1CCCCO[C@H](CN(C)S(C)(=O)=O)[C@@H](C)CN([C@H](C)CO)C(=O)c2cc(N(C)C)ccc2O1 | -13 | / | / | / | / | / | / | /
CCCNC(=O)COC(=O)c1ccccc1C(=O)c1ccc(Cl)c([N+](=O)[O-])c1 | 54 | 87* | 48* | 10 | 106* | 83* | 42* | 104* | Peg3 prom inh-2=99*;Mdm2-MdmX confirm=103*
CCC(=O)N1CCN(c2ccc(NC(=O)c3ccc([N+](=O)[O-])o3)cc2Cl)CC1 | 99* | 87* | -48 | 96* | 114* | 94* | 51* | 90*
O=C(Nc1ccc(Cl)c(Cl)c1)N[C@H]1CC[C@H](CCn2cc(C3CCCC3)nn2)O[C@@H]1CO | 1 | / | / | / | / | / | / | /
COc1ccc(NC(=O)N(C)C[C@@H]2Oc3ccc(NC(=O)Cc4ccccc4)cc3CC(=O)N([C@@H](C)CO)C[C@H]2C)cc1 | 6 | / | / | / | / | / | / | /
N#Cc1cc(N2CCCCC2)c([N+](=O)[O-])cc1C#N | 3 | -2 | -3 | 6 | 8 | 4 | / | /
O=C(O)c1ccc(N/N=C/c2ccc3c(c2)OCO3)cc1 | 88* | 83* | 65* | 60 | 94* | 86* | 90* | 88* | Peg3 prom inh-2=82*
C[C@H](CO)N1C[C@H](C)[C@H](CN(C)C(=O)Nc2ccccc2)Oc2ncc(-c3cccnc3)cc2C1=O | 7 | / | / | / | / | / | / | /
CN(C)c1ccc(N=Nc2nc3ccccc3n2C)cc1 | 90* | ? | 57* | / | 104* | 17 | / | / | Peg3 prom inh-2=88*
CC(C)(C)c1ccc(/C=N/Nc2ccc(C(=O)O)cc2)cc1 | 53 | 89* | 32 | 50 | 80* | 74* | 76* | 33 | Peg3 prom inh-2=73*
Cc1cccc(Nc2nc(N)nc(CSc3nccc(C)n3)n2)c1 | -25 | -18 | -4 | 23 | -28 | -44 | / | /
O=C(Nc1ccc(N2CCN(C(=O)c3cccs3)CC2)cc1)c1ccc([N+](=O)[O-])o1 | 98* | 98* | -51 | -15 | 107* | 98* | 99* | 104*
C=C1C(=O)c2sccc2C(c2ccc(OC)c(OC)c2)C1COC(C)=O (stereo not given) | 115* | 98* | 79* | 99* | 105* | 87* | 99* | 106*

Source: PubChem BioAssay (several laboratories)
